Measurements: ChEMBL document CHEMBL4513216, “Probing the Open Global Health Chemical Diversity Library for Multistage-Active Starting Points for Next-Generation Antimalarials” (ACS Infect Dis, 2020)
Screen size: about 65,000 compounds; about 2,100 (3.2%) showed an effect of 50% or more. The median lay at about -52%. Many of the other results were omitted from the sample, so strong results are more common in it than they were.

Test system: Plasmodium falciparum
Experiment: Screen against P. falciparum Asexual Blood Stage (ABS), at 5uM
Type: functional, Dd2
Details: tested at 5 uM

Compound	INHIBITION [%]
Cc1ccc(NC(=O)N2CCC(CO)(Nc3ccccc3)CC2)cc1	-31.275
c1cc(-c2n[nH]cc2-c2ccnc(N3CCCCCC3)n2)ccn1	78
CCC1CCCCN1CCc1ccncc1 (stereo not given)	-81.4
Cn1nc(-c2cccs2)cc1[C@H]1CN2CC[C@H]1C[C@@H]2CN	-26
CC1CN(CC2CCCC2)CCN1c1ccc2nncn2n1 (stereo not given)	70.4
O=C1N(c2cncnc2)CCC12CCCN(Cc1cccnc1)C2 (stereo not given)	-88.1
CCCNCc1ccc(-c2cc(N)nc3[nH]ccc23)cc1	72.3
CN1CCC2(CC1)CNC(=O)c1ccccc1O2	-102
OC1(CN2CCC(Oc3cccc(C(F)(F)F)c3)CC2)CCNC1 (stereo not given)	90.3
Cc1cccnc1N1CC2(CCN(Cc3cccnc3)C2)C1	-50.1
Cc1noc(C)c1CN(C)C(=O)C1CCCCN1CC(C)C (stereo not given)	21.5
Fc1cccc(CN2C[C@@H]3CN(Cc4ccccn4)C[C@@H]3C2)c1	89.4
Cc1cc(O)nc(C2CCCNC2)n1 (stereo not given)	-1.25
Cc1[nH]c(C2(N)CCCCC2)nc(=O)c1C	-60
CN(C)C(=O)CN1CCCC2(CCN(c3ccc(C#N)cn3)C2)C1 (stereo not given)	-51.1
COCCNc1nc2c(c(NCCc3cccs3)n1)CCNCC2	81.9
Cc1ccc(C(=O)N2C[C@@H]3OCCN(C(C)C)[C@@H]3C2)cn1	-18.4
CCN1CCN(S(=O)(=O)c2cc(Cl)c(Cl)cc2C)CC1	70.9
Cc1nc(CN(C)C)cc(N2CCCC(COc3ccc(F)cc3)C2)n1 (stereo not given)	86.4
c1ccc(NC[C@@H]2CCC[C@@H]3CN(Cc4csnn4)C[C@@H]32)nc1	62
CC(Cn1cccn1)NCC(=O)NC1CCOCC1 (stereo not given)	-32.4
CCN1CCN(c2ccc(F)cc2C(C)NCc2ccncc2)CC1 (stereo not given)	72.4
Cc1nc2c(c(NCc3ccc(-c4ccccn4)s3)n1)CCNCC2	73.6
Cc1cc(Cc2ccc(F)cc2)cc(C2CCCNC2)n1 (stereo not given)	73.9
Cc1cccc(CN2CC3C[C@]3(NC(=O)c3ccoc3)C2)n1 (stereo not given in full)	-67.9

Compound	INHIBITION [%]
Cn1ccc2c(C(=O)NC3CN4CCC3CC4)cccc21 (stereo not given)	3.44
O[C@@]1(CNCCCOc2cccnc2)CCCN2CCCC[C@@H]21	-36.8
Cc1nc(CC(=O)N2CCN(CCOc3ccccc3)CC2)cs1	-22.5
c1cc(COC[C@]23COC[C@H]2CN(Cc2ccsc2)C3)ccn1	41.6
c1ccc(CN2C[C@H]3CCC[C@@]3(COCC3CC3)C2)nc1	-64.4
Cc1cnn(CCNCc2csc(-c3ncccn3)n2)c1	71.5
c1ccc(C(Cn2cnnc2)N2CCOCC2)nc1 (stereo not given)	-29.3
c1cncc(N2CCOCC3(CCCN(Cc4cccs4)C3)C2)c1 (stereo not given)	55.5
CCC1=N[C@@]2(CC[C@@H]3CN(CC)C[C@@H]32)C(=O)N1C	-47.6
CCn1ccnc1CN(C)C1CCCN(Cc2ccccc2F)C1 (stereo not given)	70.4
Cc1cc(CC(=O)N2CCN(C)[C@@H]3CS(=O)(=O)C[C@@H]32)ccc1F	-54.5
COCC1CC2(CCN(CC3CC3)CC2)CN1Cc1ccccn1 (stereo not given)	42.4
O=C(NC[C@H]1C[C@@H]2CCN1C[C@@H]2CN1CCCCC1)c1ccco1	-92.2
CC(C)N1[C@H](CN(C)C)C[C@@H]2CN(c3ncc(F)cn3)CC[C@@H]21	25.4
CCn1ccnc1CN1CCCN(C(=O)Cc2ccc(F)cc2)CC1	-4.98
CO[C@H]1CN(Cc2ccc(C)o2)[C@@H]2CCCO[C@H]12	11.8
NC1(c2nc(C(F)(F)F)cc(=O)[nH]2)CCCC1	-131
CC(C)c1nc(C2CCCNC2)no1 (stereo not given)	-62.1
Cc1cnc(N2CCc3c(cnc(C)c3C(=O)O)C2)nc1	-89.7
CC(N)C(=O)N1CCC(Oc2cccc(C(F)(F)F)c2)CC1 (stereo not given)	76.6
Cc1n[nH]c2c1C(c1ccc(O)cc1)SCC(=O)N2 (stereo not given)	-12.2
CC1=C(CCN2C[C@H](O)[C@@H](N3CCOCC3)C2)C(C)(C)CCC1	78.3
COc1cc(C2SCC(=O)Nc3n[nH]cc32)cc(OC)c1O (stereo not given)	-36
COCCc1ncc(CN2CCCC(C(=O)c3ccccc3)C2)cn1 (stereo not given)	-145
c1ccc(NC[C@@H]2CCC[C@@H]3CN(Cc4cccnc4)C[C@@H]32)nc1	75
